aSyn UTR act: Activators working through SNCA 5'UTR binding (MLPCN) | AID 1814 | hit rate 7.1% among 300,000 | activity score, % (tested at 7.5 µM), hits read low | alpha-synuclein 5'UTR reporter, activators screen; in the data active = activity score below about -60%
* = called active by the depositor. These entries were drawn from the full list.

SMILES	aSyn UTR act
CC(C)NC1=C(Cl)C(=O)c2ccccc2C1=O	-91*
CC(/C=C/c1ccccc1)=N/NC(=O)c1cnccn1	-120*
CCC(=O)Nc1cccc(-c2nnc(-c3ccccc3)o2)c1	-201*
CC(=O)Nc1ccc(-c2csc(Nc3cc(C)ccn3)n2)cc1	-101*
CC(=O)c1cccc2c(O)c(C3=Nc4ccccc4C3=O)[nH]c12	-122*
Cc1ccc(C)c(C(=O)Nc2nc3ccccc3[nH]2)c1	-69*
COc1ccc(/C=C/C(=O)Nc2ccccc2C(=O)NCC(c2ccc(OC)cc2)N(C)C)cc1 (configuration not stated)	-80*
COCCNc1oc(-c2ccc(C)cc2)nc1C#N	-107*
CCN(CC)Cc1c(O)ccc2cc(-c3nc4ccccc4n3C)c(=O)oc12	-74*
N#C/C(=C/c1ccc(N2CCCCC2)o1)c1cccc(F)c1	-334*
Cc1ccc(NC(=O)/C(Cl)=C/c2ccccc2)cc1C	-156*
COc1ccc(NC(=O)c2cn(-c3ccccc3)nc2-c2cc3ccccc3o2)cc1	-71*
CN(C)c1ncnc2c1ncn2C1OC(CO)C(O)C1O (configuration not stated)	108
CCOc1ccc(C(=O)NCc2cccs2)cc1	-105*
C#CCn1cnc2c(cnn2-c2ccc(C)c(C)c2)c1=O	-107*
CC(=O)NCCOc1ccc2oc3ccccc3c2c1	-133*
C/C(=N\NC(=O)c1ccccc1)c1ccc(NC(=O)c2cccs2)cc1	-108*
O=C(N/N=C/c1ccc([N+](=O)[O-])s1)c1ccccc1	68
C/C(=N\NC(=O)c1nnn(-c2nonc2N)c1CN1CCc2ccccc21)c1ccccc1O	75
Cc1ccc(Nc2ncc3c(n2)CC(C)CC3=O)c(C)c1 (configuration not stated)	-82*
O=C(N/N=C/c1ccc(Cl)cc1)c1sccc1OCc1ccc(F)cc1	73
CCCC(=O)N1CCN(c2nc3ccc(Cl)cc3s2)CC1	-139*
Cc1cc(C(=O)NC2CCC(C)CC2)c(C)o1 (configuration not stated)	-110*
COc1ccc(-c2ccc(-c3nnc(-c4ccncc4)o3)cc2)cc1	-115*
CCOC(=O)c1ccc(NC(=O)Oc2ccccc2)cc1	-66*
SMILES	aSyn UTR act
O=C(O)c1cccc(Nc2nc(-c3cc4ccccc4oc3=O)cs2)c1	-98*
Nc1[nH]n(-c2ccccc2)c(=O)c1N=Nc1ccc2c(c1)OCO2	-205*
O=[N+]([O-])c1cccc(-c2nnc(SCc3cccnc3)o2)c1	-62*
Cc1cc(=O)oc2cc(NC(=O)c3ccccc3OC(F)F)ccc12	-114*
COC(=O)c1sccc1N/N=C/c1ccc(OC)c(OC)c1OC	-140*
CC(=O)Nc1cccc(-c2cn3ccc(C)cc3n2)c1	-107*
COc1ccc2c(C)nc(Nc3nc(C)c(C)c(=O)[nH]3)nc2c1	103
COc1ccc(/C(N)=C/C(=O)C(C)(C)C)cc1	-98*
Cc1cc(NC(=O)c2ccc3c(c2)OCCO3)no1	62
CCOc1cc(/C=N/O)ccc1OCc1ccc(C)cc1	-68*
COc1cccc(Cn2c(=O)sc3ccccc3c2=O)c1	-79*
COCCN1Cc2cccc(C(=O)Nc3cccc(-c4nc5ccccc5[nH]4)c3)c2C1=O	-80*
CC(=O)c1c(C)[nH]c(C(=O)CSc2nnc3ccccn23)c1C	-85*
Cn1c(C(=O)Nc2ccccc2)cc2sccc21	-172*
CCCC(=O)N1CCN(c2nc3ccc(CC)cc3s2)CC1	-116*
COc1cccc(NC(=O)N2CCCCCC2)c1	-88*
O=C(Nc1ccc(N2CCOCC2)c([N+](=O)[O-])c1)c1ccco1	-73*
CC(=O)c1ccc2noc(-c3cccc(C)c3)c2c1	-99*
C=CCn1c(C)cc(C2=NNC(=NCc3ccccc3)SC2)c1C	-182*
O=C(CCN1C(=O)C2CCCCC2C1=O)Nc1nc(-c2ccccc2)cs1 (configuration not stated)	-65*
CCC(=O)c1ccc(OC(=O)N2CCOCC2)cc1	-70*
CC1(C)Cc2nc3sc(C(=O)NCCCO)c(N)c3cc2CO1	-69*
CCOC(=O)Cn1ncc(-c2ccccc2)c1N	-129*
Cc1ccc(C2=Nc3ccccc3N=C(C(Cl)Cl)C2)cc1	-76*
O=C(CCc1nc2ccccc2s1)OCC(=O)c1ccccc1	-100*
O/N=C/c1ccc(OCc2ccccc2)c(Br)c1	-142*
O=C(CC(=O)c1ccccc1)Nc1ccc2c(c1)OCCO2	-119*
O=C(CCSc1ccc(Cl)cc1)N1CCN(c2ncccn2)CC1	-103*
CCc1nnc(NC(=O)c2cccc(C(=O)Nc3nnc(CC)s3)n2)s1	66

Bioassay records: PubChem, Broad Institute
